# Reference: PubChem BioAssay (EPA / NIEHS)
# Results filed as inconclusive are left out. A structure can be active in one record and inactive in another. Active and inactive are the calls of the source. The calls were made as follows: active = hit-call score of the fitted dose curve at least 0.9, where 1 is the maximum; inconclusive = response in the unintended direction; inactive = score below 0.9.
# Assays:
# [1] = biological target: rat Opioid Receptor, Non-selective Binding, Oprm1 (gene 25601) (UniProt P33535); test: NVS_GPCR_rOpiate_NonSelective: NovaScreen (NVS) G Protein-Coupled Receptor Assay for rat Opioid Receptor, Non-selective Binding (AID 2283318)
# Sequence of rat Opioid Receptor, Non-selective Binding, Oprm1 (gene 25601) (P33535 whole entry, looked up): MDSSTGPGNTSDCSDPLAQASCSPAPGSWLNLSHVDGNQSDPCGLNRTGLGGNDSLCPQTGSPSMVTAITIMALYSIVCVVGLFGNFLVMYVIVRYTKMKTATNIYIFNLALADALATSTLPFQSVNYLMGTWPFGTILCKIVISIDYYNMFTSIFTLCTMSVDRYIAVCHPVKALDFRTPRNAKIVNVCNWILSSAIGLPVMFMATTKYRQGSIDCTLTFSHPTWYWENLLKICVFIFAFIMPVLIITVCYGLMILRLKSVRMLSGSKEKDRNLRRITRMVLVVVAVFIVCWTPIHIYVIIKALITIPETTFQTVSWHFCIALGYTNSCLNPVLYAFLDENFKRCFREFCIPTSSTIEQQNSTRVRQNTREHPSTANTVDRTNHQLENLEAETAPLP
# In short: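 Filter-based radioligand displacement using rat forebrain membrane preparations, measured 1.5 h post-dosing. Single-concentration duplicate screen at 25 uM, follow-up in concentration series; activity taken as signal loss relative to DMSO.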
# [2] = NVS_IC_rCaDHPRCh_L: NovaScreen (NVS) Ion Channel Assay for rat Calcium Channel, Type L, Dihydropyridine Site (CaDHPRCh_L) (AID 2283320)
# In short: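 Rat cortex membrane preparation; dihydropyridine-site radioligand displacement read 1 h post-dose by filtration and scintillation. Primary single-point screen 25 uM in duplicate, then concentration series to 50 uM maximum; DMSO as negative control.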
# [3] = biological target: rat Thyrotropin Releasing Hormone Receptor (TRH), Trhr (gene 25570) (UniProt Q01717); test: NVS_GPCR_rTRH: NovaScreen (NVS) G Protein-Coupled Receptor Assay for rat Thyrotropin Releasing Hormone Receptor (TRH) (AID 2283329);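 also: hit means lower bound tracer signal versus DMSO baseline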
# In short: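 Rat forebrain membranes; radioligand displacement at TRH receptor by filter-based scintillation counting, read 4 h after dosing. Duplicate single-point screen at 25 uM, actives rerun in concentration series; loss of signal relative to DMSO.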
# [4] = biological target: rat Histamine Receptor (H3), Hrh3 (gene 85268) (UniProt Q9QYN8); test: NVS_GPCR_rH3: NovaScreen (NVS) G Protein-Coupled Receptor Assay for rat Histamine Receptor (H3) (AID 2283303)
# In short: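 Filter-binding radioligand competition on rat forebrain membranes, 1 h incubation; compounds screened at 25 µM in duplicate and followed in concentration series to 50 µM, loss of bound signal vs DMSO.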
# [5] = biological target: rat Somatostatin Receptor (SST), Sstr1 (gene 25033) (UniProt P28646); test: NVS_GPCR_rSST: NovaScreen (NVS) G Protein-Coupled Receptor Assay for rat Somatostatin Receptor (SST) (AID 2283314)
# Sequence of rat Somatostatin Receptor (SST), Sstr1 (gene 25033) (P28646 whole entry, looked up): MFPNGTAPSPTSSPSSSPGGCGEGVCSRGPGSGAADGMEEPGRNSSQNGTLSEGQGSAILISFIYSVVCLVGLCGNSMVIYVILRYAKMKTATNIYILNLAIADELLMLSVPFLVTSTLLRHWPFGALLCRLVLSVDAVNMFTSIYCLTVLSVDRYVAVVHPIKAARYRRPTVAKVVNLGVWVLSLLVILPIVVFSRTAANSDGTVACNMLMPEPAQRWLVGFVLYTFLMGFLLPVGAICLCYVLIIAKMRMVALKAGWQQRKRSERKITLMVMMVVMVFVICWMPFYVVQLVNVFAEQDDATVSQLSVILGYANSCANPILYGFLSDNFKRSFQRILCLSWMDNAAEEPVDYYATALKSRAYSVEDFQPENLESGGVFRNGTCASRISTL
# In short: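 Single-concentration duplicate screen (25 uM), then concentration-response up to 50 uM for chemicals passing a threshold such as 30% inhibition. Membranes came from rat forebrain. Binding was measured 1 h post-dose by filter radiodetection and scintillation, relative to DMSO.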
# Adra2b (gene 24174) = Adra2b (gene 24174) (UniProt P19328); test: NVS_GPCR_rmAdra2B: NovaScreen (NVS) G Protein-Coupled Receptor Assay for hybird cells Adrenergic, Alpha 2B Receptor (Adra2B) (AID 2283306)
# Sequence of Adra2b (gene 24174) (P19328 whole entry, looked up): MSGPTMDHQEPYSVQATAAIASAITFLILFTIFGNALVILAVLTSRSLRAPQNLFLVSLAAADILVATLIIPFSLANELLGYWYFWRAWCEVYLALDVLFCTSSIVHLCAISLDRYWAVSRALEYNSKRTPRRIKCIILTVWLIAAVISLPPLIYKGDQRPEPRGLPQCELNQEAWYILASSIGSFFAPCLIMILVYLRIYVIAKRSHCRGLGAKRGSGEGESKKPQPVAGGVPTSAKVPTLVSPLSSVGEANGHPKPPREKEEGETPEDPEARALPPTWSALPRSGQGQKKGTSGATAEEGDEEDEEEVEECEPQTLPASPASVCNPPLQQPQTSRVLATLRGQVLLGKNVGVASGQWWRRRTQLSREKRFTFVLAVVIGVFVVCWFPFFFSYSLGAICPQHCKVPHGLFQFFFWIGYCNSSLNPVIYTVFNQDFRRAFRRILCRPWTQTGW
# In short: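 Compounds screened first at 25 uM in duplicate, with actives followed up in concentration-response; specific radioligand displacement from hybrid neuroglioma/blastoma cell membrane preparations measured by filter scintillation counting after 1 h, normalized to DMSO.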
# [6] = biological target: rat Neurokinin-3 Receptor (NK3), Tacr3 (gene 24808) (UniProt P16177); test: NVS_GPCR_rNK3: NovaScreen (NVS) G Protein-Coupled Receptor Assay for rat Neurokinin-3 Receptor (NK3) (AID 2283310)
# Sequence of rat Neurokinin-3 Receptor (NK3), Tacr3 (gene 24808) (P16177 whole entry, looked up): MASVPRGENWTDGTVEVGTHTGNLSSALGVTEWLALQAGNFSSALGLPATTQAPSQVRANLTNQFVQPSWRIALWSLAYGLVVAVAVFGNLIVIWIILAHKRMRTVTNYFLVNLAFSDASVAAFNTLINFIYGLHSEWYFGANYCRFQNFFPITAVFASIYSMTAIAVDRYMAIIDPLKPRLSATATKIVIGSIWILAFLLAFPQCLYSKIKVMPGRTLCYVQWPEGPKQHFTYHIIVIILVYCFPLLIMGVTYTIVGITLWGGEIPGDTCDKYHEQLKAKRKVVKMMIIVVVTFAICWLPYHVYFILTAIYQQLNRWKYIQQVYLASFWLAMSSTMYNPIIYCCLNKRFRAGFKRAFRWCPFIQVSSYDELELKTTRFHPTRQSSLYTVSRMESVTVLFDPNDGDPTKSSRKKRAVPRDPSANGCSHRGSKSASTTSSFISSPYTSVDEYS
# In short: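 Filter-based radioligand displacement on rat cortex membrane preparations, read by scintillation 2 h post-dose. Chemicals first tested in duplicate at 25 uM; actives followed up in concentration series with a 50 uM maximum.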
# [7] = biological target: rat Opioid Receptor, Non-selective Sodium (Na+) Binding, Oprm1 (gene 25601) (UniProt P33535); test: NVS_GPCR_rOpiate_NonSelectiveNa: NovaScreen (NVS) G Protein-Coupled Receptor Assay for rat Opioid Receptor, Non-selective Sodium (Na+) Binding (AID 2283311)
# Sequence of rat Opioid Receptor, Non-selective Sodium (Na+) Binding, Oprm1 (gene 25601) (P33535 whole entry, looked up): as the sequence (P33535 whole entry, looked up) above
# In short: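 Filtration radioligand binding on rat forebrain membrane preparations, read 1.5 h after dosing. Single-concentration 25 µM primary screen in duplicate, followed by singleton concentration series to 50 µM max for actives; DMSO baseline.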
# NCBI gene 24521 = test: NVS_IC_rKATPCh: NovaScreen (NVS) Ion Channel Assay for rat Potassium Channel, ATP-Sensitive (KATPCh) (AID 2283319)
# In short: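 Primary duplicate screen at 25 uM, then singleton concentration series to 50 uM maximum, in a rat cortex membrane radioligand displacement assay. Binding measured by filtration and scintillation 2 h post-dose; DMSO baseline.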
# [8] = biological target: Sodium channel protein type 1 subunit alpha (Rattus norvegicus) (UniProt P04774); test: NVS_IC_rNaCh_site2: NovaScreen (NVS) Ion Channel Assay for rat Sodium Channel, Site 2 (NaCh) (AID 2283322);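 also: hit means loss of radioligand binding signal relative to DMSO so AC50 marks displacement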
# In short: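 Initial duplicate single-point testing at 25 uM, followed by concentration-response runs for actives. Binding of radioligand to rat forebrain membranes quantified after 1 h via filter-based radiodetection.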
# [9] = biological target: rat Glutamate Metabotropic Receptor 5 (MGluR5), Grm5 (gene 24418) (UniProt P31424); test: NVS_GPCR_rmMGluR5: NovaScreen (NVS) G Protein-Coupled Receptor Assay for rat Glutamate Metabotropic Receptor 5 (MGluR5) (AID 2283307)
# In short: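 Compounds first screened in duplicate at 25 uM, then in concentration series up to 50 uM if over threshold. Radioligand displacement on rat whole-brain membranes, filtration and scintillation counting after 1.5 h; binding loss relative to DMSO.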
# [10] = biological target: bovine Gamma-Aminobutyric Acid Type A Receptor BDZ, alpha 5 site (GABARa5), GABRA5 (gene 523515) (UniProt Q08E50); test: NVS_LGIC_bGABARa5: NovaScreen (NVS) Ligand-Gated Ion Channel Assay for bovine Gamma-Aminobutyric Acid Type A Receptor BDZ, alpha 5 site (GABARa5) (AID 2283323)
# Sequence of bovine Gamma-Aminobutyric Acid Type A Receptor BDZ, alpha 5 site (GABARa5), GABRA5 (gene 523515) (Q08E50 whole entry, looked up): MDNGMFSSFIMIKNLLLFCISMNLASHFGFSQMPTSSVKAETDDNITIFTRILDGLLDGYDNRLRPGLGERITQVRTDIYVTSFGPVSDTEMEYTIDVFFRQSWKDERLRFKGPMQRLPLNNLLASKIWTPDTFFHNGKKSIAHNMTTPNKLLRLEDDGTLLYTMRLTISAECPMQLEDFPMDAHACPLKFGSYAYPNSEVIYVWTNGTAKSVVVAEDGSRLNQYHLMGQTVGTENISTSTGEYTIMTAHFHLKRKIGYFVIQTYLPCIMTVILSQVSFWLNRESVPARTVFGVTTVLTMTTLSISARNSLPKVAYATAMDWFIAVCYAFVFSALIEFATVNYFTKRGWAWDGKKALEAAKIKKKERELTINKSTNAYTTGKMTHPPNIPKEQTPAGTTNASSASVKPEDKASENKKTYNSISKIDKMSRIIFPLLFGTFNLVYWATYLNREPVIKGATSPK
# In short: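 Tested first in duplicate at a single 25 uM, with hits re-run in concentration series to a 50 uM maximum. Bovine hippocampal membranes; specific radioligand displacement measured by filter scintillation counting 1 hr post-dose.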
# [11] = biological target: rat Glutamate, AMPA Site (AMPA), Gria1 (gene 50592) (UniProt P19490); test: NVS_LGIC_rAMPA: NovaScreen (NVS) Ligand-Gated Ion Channel Assay for rat Glutamate, AMPA Site (AMPA) (AID 2283324)
# Sequence of rat Glutamate, AMPA Site (AMPA), Gria1 (gene 50592) (P19490 whole entry, looked up): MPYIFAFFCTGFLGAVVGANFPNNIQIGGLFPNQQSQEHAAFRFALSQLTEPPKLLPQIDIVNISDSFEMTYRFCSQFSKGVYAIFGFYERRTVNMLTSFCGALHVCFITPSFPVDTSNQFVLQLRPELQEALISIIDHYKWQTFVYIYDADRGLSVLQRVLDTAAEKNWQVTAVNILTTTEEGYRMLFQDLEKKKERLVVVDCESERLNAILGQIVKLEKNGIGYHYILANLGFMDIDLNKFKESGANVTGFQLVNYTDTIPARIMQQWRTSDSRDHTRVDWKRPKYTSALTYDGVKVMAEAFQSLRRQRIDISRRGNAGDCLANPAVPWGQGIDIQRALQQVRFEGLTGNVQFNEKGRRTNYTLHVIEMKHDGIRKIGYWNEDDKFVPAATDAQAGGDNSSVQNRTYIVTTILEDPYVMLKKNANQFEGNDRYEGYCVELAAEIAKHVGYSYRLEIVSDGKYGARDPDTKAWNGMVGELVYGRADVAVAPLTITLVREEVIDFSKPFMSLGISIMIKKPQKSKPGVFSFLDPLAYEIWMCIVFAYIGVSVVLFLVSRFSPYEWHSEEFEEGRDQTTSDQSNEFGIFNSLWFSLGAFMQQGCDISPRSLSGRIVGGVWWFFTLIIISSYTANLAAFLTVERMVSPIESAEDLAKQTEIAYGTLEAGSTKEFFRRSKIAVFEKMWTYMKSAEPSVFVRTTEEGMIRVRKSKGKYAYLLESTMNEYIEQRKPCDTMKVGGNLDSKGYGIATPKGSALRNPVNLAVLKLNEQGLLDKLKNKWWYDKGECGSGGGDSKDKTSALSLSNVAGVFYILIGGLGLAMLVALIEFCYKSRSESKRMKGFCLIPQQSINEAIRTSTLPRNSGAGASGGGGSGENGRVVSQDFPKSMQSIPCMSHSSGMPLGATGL
# In short: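 Screening at 25 uM in duplicate preceded concentration series reaching 50 uM for qualifying compounds. Radioligand displacement on rat forebrain membranes, 1 h, filter-based scintillation readout; reduced binding relative to DMSO.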
# [12] = biological target: human Serotonin, 5-Hydroxytryptamine Receptor 3 (5HT3), HTR3A (gene 3359) (UniProt P46098); test: NVS_LGIC_h5HT3: NovaScreen (NVS) Ligand-Gated Ion Channel Assay for human Serotonin, 5-Hydroxytryptamine Receptor 3 (5HT3) (AID 2283325)
# In short: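 Initially tested at 25 uM in duplicate, then up to 50 uM in concentration-response for actives, compounds competed with a radioligand for HEK293-derived human 5-HT3 receptor. Bound counts were measured by filtration and scintillation at 1 h; loss of signal versus DMSO.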
# [13] = biological target: rat Neonicotinoid receptor (NNR), Chrna7 (gene 25302) (UniProt Q05941); test: NVS_LGIC_rNNR_BungSens: NovaScreen (NVS) Ligand-Gated Ion Channel Assay for rat Neonicotinoid receptor (NNR) (AID 2283315)
# Sequence of rat Neonicotinoid receptor (NNR), Chrna7 (gene 25302) (Q05941 whole entry, looked up): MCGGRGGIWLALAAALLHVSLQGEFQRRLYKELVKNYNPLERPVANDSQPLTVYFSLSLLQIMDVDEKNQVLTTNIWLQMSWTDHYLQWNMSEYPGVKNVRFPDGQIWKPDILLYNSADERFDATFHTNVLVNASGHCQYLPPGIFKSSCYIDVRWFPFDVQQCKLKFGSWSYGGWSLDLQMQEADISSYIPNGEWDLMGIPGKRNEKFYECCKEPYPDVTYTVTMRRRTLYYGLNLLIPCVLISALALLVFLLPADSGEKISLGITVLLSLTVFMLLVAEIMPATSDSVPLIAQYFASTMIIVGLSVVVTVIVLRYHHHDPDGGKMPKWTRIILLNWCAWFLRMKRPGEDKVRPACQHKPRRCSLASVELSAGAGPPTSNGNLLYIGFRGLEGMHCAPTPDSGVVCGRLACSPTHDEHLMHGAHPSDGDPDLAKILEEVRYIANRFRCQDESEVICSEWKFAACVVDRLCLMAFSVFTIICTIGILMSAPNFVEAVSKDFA
# In short: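 Rat cortical membrane preparation incubated 2.5 h with tritiated or iodinated radioligand and test chemical. Bound radioactivity was filtered and counted by scintillation, and displacement was analysed against DMSO.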
# [14] = biological target: human Androgen Receptor (AR), AR (gene 367) (UniProt P10275); test: NVS_NR_hAR: NovaScreen (NVS) Nuclear Receptor Binding Assay for human Androgen Receptor (AR) (AID 2283332)
# Sequence of human Androgen Receptor (AR), AR (gene 367) (P10275 whole entry, looked up): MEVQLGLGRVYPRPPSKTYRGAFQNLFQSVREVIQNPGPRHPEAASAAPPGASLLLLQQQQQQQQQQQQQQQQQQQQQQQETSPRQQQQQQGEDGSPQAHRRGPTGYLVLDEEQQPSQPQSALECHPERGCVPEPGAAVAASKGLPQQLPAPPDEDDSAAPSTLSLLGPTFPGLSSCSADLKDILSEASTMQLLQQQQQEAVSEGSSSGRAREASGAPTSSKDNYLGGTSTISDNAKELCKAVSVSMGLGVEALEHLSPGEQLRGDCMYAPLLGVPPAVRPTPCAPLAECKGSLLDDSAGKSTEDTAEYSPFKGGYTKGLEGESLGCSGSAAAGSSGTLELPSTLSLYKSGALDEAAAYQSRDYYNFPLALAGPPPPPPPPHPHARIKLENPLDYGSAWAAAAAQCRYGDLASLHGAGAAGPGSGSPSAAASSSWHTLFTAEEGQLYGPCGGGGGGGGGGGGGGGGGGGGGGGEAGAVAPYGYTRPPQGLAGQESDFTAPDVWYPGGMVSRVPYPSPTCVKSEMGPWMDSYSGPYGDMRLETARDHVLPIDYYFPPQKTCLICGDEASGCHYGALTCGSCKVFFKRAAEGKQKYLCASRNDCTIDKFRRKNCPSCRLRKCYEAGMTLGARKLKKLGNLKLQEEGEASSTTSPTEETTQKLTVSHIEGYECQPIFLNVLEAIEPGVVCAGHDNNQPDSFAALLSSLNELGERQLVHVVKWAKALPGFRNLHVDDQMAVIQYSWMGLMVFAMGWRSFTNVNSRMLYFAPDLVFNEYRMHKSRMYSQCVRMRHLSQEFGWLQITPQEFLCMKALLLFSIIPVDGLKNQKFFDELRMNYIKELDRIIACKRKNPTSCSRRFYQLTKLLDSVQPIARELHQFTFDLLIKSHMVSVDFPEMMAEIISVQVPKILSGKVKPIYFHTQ
# In short: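 Actives from a duplicate 25 uM single-point screen went on to concentration series. Read-out after 20 h was scintillation counting of displaced radioligand in LnCAP extract, with DMSO as baseline.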
# [15] = biological target: Metabotropic glutamate receptor 1 (Rattus norvegicus) (UniProt P23385); test: NVS_GPCR_rmMGluR1: NovaScreen (NVS) G Protein-Coupled Receptor Assay for rat Glutamate Metabotropic Receptor 1 (MGluR1) (AID 2283305)
# In short: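 Binding to native receptor from rat cerebellum extract, measured as displacement of a radioligand (scintillation counting, filter separation) after 1 hour. Compounds tested at 25 uM in duplicate, then titrated to a 50 uM maximum.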
# [16] = biological target: rat Glutamate, NMDA Agonist Site (GluNMDA), Grin1 (gene 24408) (UniProt P35439); test: NVS_LGIC_rGluNMDA_Agonist: NovaScreen (NVS) Ligand-Gated Ion Channel Assay for rat Glutamate, NMDA Agonist Site (GluNMDA) (AID 2283327)
# In short: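 Radioligand displacement at the agonist site on rat forebrain membrane preparations, read by filter scintillation after 1 h. Chemicals were first run at 25 uM in duplicate; those passing threshold were titrated to a 50 uM maximum.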
# [17] = biological target: rat Gamma-Aminobutyric Acid Type A Receptor, Non-Selective (GABAR-NonSelective), Gabra1 (gene 29705) (UniProt P62813); test: NVS_LGIC_rGABAR_NonSelective: NovaScreen (NVS) Ligand-Gated Ion Channel Assay for rat Gamma-Aminobutyric Acid Type A Receptor, Non-Selective (GABAR-NonSelective) (AID 2283326)
# In short: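 Compounds were first screened in duplicate at 25 uM, with actives run as singleton concentration series (max 50 uM). Binding of a radioligand to rat whole-brain GABA-A preparation was measured by filtration and scintillation counting after 1 h, DMSO baseline.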
structure (smiles),measurement,setting,value
ClC1=C(Cl)C(Cl)(Cl)C(Cl)=C1Cl,outcome,[1],inactive
same,outcome,[2],inactive
same,outcome,[3],inactive
CN1CCC[C@H]1c1cccnc1,AC50,[4],25 µM (active)
CC(C)(C)c1ccc(O)c(C(C)(C)C)c1,AC50,[5],10.7 µM (active)
CC(=O)NC1(c2cccc(F)c2)CCN(CC[C@@]2(c3ccc(Cl)c(Cl)c3)CN(c3ccccc3)C(=O)CO2)CC1,AC50,Adra2b (gene 24174),11 µM (active)
same,AC50,[6],0.713 µM (active)
same,AC50,[7],10.5 µM (active)
same,AC50,[5],9.18 µM (active)
same,AC50,[1],7.82 µM (active)
same,AC50,NCBI gene 24521,4.88 µM (active)
same,AC50,[2],2.24 µM (active)
same,AC50,[8],0.449 µM (active)
Nc1cccc2c(N)cccc12,AC50,[8],18.5 µM (active)
CC(C)CCCCCCOC(=O)CCCCC(=O)OCCCCCCC(C)C,outcome,[9],inactive
CCCCCCCC(=O)O,outcome,[4],inactive
same,outcome,Adra2b (gene 24174),inactive
same,outcome,[7],inactive
same,outcome,[1],inactive
same,outcome,[10],inactive
same,outcome,[11],inactive
same,outcome,[12],inactive
O=c1c(-c2ccc(O)cc2)coc2cc(O)ccc12,outcome,[13],inactive
same,outcome,[1],inactive
CC[C@H](C)[C@@H](C(=O)O)n1sc2ccccc2c1=O,AC50,[7],3.52 µM (active)
same,outcome,[11],inactive
O=C(OCCOCCOC(=O)c1ccccc1)c1ccccc1,outcome,[10],inactive
COC(=O)CCCCC(=O)OC,outcome,[11],inactive
Oc1cc2ccccc2c2ccccc12,AC50,[14],19.2 µM (active)
CCCCCCCCCCCCc1ccccc1S(=O)(=O)O,AC50,[15],8.71 µM (active)
same,AC50,Adra2b (gene 24174),25 µM (active)
same,AC50,[16],20.1 µM (active)
same,AC50,[14],8.85 µM (active)
CCN(CC)CCNc1ccc(CNC=O)c2sc3ccc(OC)cc3c(=O)c12,AC50,Adra2b (gene 24174),9 µM (active)
same,outcome,[7],inactive
same,AC50,[13],29.3 µM (active)
same,outcome,[1],inactive
same,AC50,[8],12.7 µM (active)
same,outcome,[17],inactive
CCCCCCCCCCCCCC[N+](C)(C)C,AC50,[8],8.44 µM (active)
CC[C@H](c1ccc(O)cc1)[C@@H](CC)c1ccc(O)cc1,outcome,[6],inactive
same,AC50,[7],1.77 µM (active)
same,outcome,[13],inactive
same,AC50,[1],5.14 µM (active)
same,outcome,[8],inactive
same,AC50,[14],0.416 µM (active)
same,outcome,[14],inactive
